# ssDAF-12 act: S. stercoralis DAF-12 activation, primary screen; HEK293 ssDAF-12/GRIP1 lit1-tk-luc reporter, luminescence; % of 3 µM dafachronic acid response; activation, % at 6.8 µM; 370,000 tested, 1% active; AID 652126;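 active means activation above the mean over all tested compounds plus 3 SD, cut at about 0.9% in these data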;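 further: 0% = DMSO-only wells and 100% = 3 µM delta7-dafachronic acid wells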
# DAX1 inh-1: DAX1 (NR0B1) inhibition, primary screen | inhibition, % at 6.8 µM | 370,000 tested, 1.1% active | HEK293T StAR-luciferase reporter, SF-1/DAX-1 repression relief;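 active means inhibition above the mean over all tested compounds plus 3 SD, cut at about 3.6% in these data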;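 further: 0% = DAX-1 cells with DMSO and 100% = cells lacking DAX-1 with DMSO; higher inhibition means more luminescence from relief of DAX-1 repression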
# SMARCA2 activ: increases SMARCA2 function in MMTV reporter cells; MG213 cells, MMTV-luciferase reporter, dexamethasone, overnight; activation, % at 9.1 µM; 370,000 tested, 1% active; in the data active means activation above about 7.8%;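 further: 0% = vehicle wells and 100% = reference activator wells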
# DAX1 inh-2: inhibits human nuclear receptor DAX1; P51843; HEK293 Gal4-DAX1 luciferase reporter, luminescence; inhibition, % at 6.75 µM; 340,000 tested, 0.99% active; AID 504766;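 active means inhibition above the mean over all tested compounds plus 3 SD, cut at about 4.2% in these data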;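 further: 0% = DAX1-transfected cells with DMSO and 100% = empty-vector control cells with DMSO; inhibition shows as a rise in luminescence from relieved DAX1 repression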
# Target sequence (P51843 207-470 limits assumed): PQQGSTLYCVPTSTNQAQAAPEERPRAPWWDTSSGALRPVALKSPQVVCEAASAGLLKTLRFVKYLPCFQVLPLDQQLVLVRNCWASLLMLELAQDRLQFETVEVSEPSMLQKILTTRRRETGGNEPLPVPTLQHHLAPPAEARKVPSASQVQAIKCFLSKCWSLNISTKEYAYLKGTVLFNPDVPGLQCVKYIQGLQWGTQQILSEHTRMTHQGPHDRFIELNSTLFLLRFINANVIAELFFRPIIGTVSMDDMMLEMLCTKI
# hcDAF-12 act: activators of H. contortus DAF-12 nuclear receptor; 370,000 tested, 1.4% active; HEK293 hcDAF-12 lit1-tk-luc reporter, luminescence; 0% DMSO, 100% Δ7-dafachronic acid; activation, % at 6.8 µM;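 active means activation above the mean of all tested compounds plus 3 SD, cut at about 5.5% in these data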;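 further: 100% = response to 3 µM Δ7-dafachronic acid high control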
# hgDAF12 agonist: agonists of H. glycines DAF-12 nuclear receptor; HEK293 GAL4-hgDAF12 UAS-luciferase reporter, agonist luminescence; normalized to butyrate control; activation, % at 6.8 µM; 370,000 tested, 1.8% active; AID 687014;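 active means activation above a cutoff set at the mean of all screened compounds plus 3 SD, cut at about 10% in these data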;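 further: 0% = DMSO wells and 100% = sodium butyrate wells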
# SMARCA2 act conf: confirmation of SMARCA2 (BRM) function activators. 3,500 tested, 30% active. MG213 cells, MMTV-luciferase with dexamethasone, luminescence, overnight; MG213 cells expressing E1A, Rb sequestered; DMSO wells 0%, reference activator 100%. activation, % at 9.1 µM. shares compounds with SMARCA2 activ. AID 652260;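 active means activation above its plate's cutoff, the mean activation of tested wells plus 3 SD, cut at about 7.9% in these data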
# VP16 Luc act: counter-screen for SMARCA2 activators: GAL4-VP16 luciferase reporter activation; HEK293 GAL4-VP16 pG5luc reporter, luciferase luminescence; scaled: DMSO wells 0%, SAHA wells 100%; 3,500 tested, 41% active; activation, % at 9.1 µM; shares compounds with SMARCA2 activ;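 active means activation above the solvent-only control well mean plus 3 SD, averaged across control plates, cut at about 5.2% in these data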
# * hit, by the source's call; x = no result given. Only some compounds are listed: those with a hit (about 4.8% of all), similar ones and a draw of the others.
SMILES,ssDAF-12 act,DAX1 inh-1,SMARCA2 activ,DAX1 inh-2,hcDAF-12 act,hgDAF12 agonist,SMARCA2 act conf,VP16 Luc act
Cc1cccc(N/C=C/c2onc(C)c2[N+](=O)[O-])c1,1,2,5,2,4,8,x,x
Oc1ccc(/C=N/Nc2ccc(C(F)(F)F)cn2)c(O)c1,-1,-2,-2,0,-1,-4,x,x
COc1cc(/C=C/C(=O)O)cc(OC)c1OC,-1,0,-2,0,0,2,x,x
Cc1cccc(OCC(=O)OCC(=O)N2CCN(C(=O)c3ccco3)CC2)c1C,0,1,-1,0,-1,0,x,x
O=C(Nc1ccc(OC(F)(F)F)cc1)Nc1c(-c2ccc(C(F)(F)F)cc2)nc2ncccn12,0,1,1,x,0,0,x,x
C/C=C/C=N\NC(=O)c1ccncc1,0,0,8.2*,1,2,5,3,-1
O=C1CCN(Cc2ccccc2)CCN1CCSc1ccccc1,0,1,4,1,4,7,x,x
Cc1ccc(NC(=O)C2CCCN(c3ncccn3)C2)cc1C (centres undefined),0,1,15*,1,1,4,7,7.0*
CN(C)C(CNC(=O)c1ccc([N+](=O)[O-])cc1Cl)c1ccco1 (centres undefined),-1,0,1,0,0,-1,x,x
Cn1c2ccc(F)cc2c2nnc(SCCN3CCOCC3)nc21,1.1*,1,13*,2,6,2,3,2
O=C1/C(=C/c2ccccc2)Oc2cc(OC(=O)N3CCOCC3)ccc21,-1,0,-2,2,0,-1,x,x
COc1ccc(Br)c(C(=O)Nc2nc3ccccc3[nH]2)c1,-1,1,8.8*,1,1,3,7.8*,2
O=C(c1ccc(NS(=O)(=O)c2ccc(Cl)c(Cl)c2)cc1)N1CCOCC1,-1,2,-2,0,0,-1,x,x
CCCOc1ccc(-c2csc(N)n2)cc1[N+](=O)[O-],-1,0,6,2,1,6,x,x
Cc1ccsc1C(=O)N1CCC1(C)C(=O)NCc1cccnc1 (centres undefined),-2,1,-2,x,-1,1,x,x
Nc1nc(Sc2ccc([N+](=O)[O-])c3nonc23)c2[nH]cnc2n1,-1,-4,26*,1,0,-3,-15,1
O=C(c1sccc1-c1ccccc1)N1CCN(S(=O)(=O)c2ccccc2F)CC1,-1,-2,-1,0,-1,-1,x,x
O=C(/C=C/c1c(Cl)cccc1Cl)NCCc1ccccc1,-2,0,11*,1,-1,2,3,5
C/C(=N/NC(=O)Nc1ccccc1)c1ccc(C)cc1,-1,0,8.7*,2,-2,-2,3,0
N#Cc1cc(C#N)c(N2CCN(c3ccccn3)CC2)nc1N,-1,1,9.1*,0,-1,3,16*,11*
Nc1nc(Cl)cc(Nc2ccccc2Cl)n1,-1,0,9.5*,4,-3,1,5,1
CN(C)/C=N/c1ncc(C(=O)c2ccccc2)s1,-1,2,14*,3,2,7,8.7*,8.1*
O=C(COC(=O)c1ccc(Sc2ncn[nH]2)c([N+](=O)[O-])c1)Nc1ccc(Cl)c(Cl)c1,-2,1,0,x,0,0,x,x
O=C(NCc1ccc(F)cc1)C(c1cccnc1)N(C(=O)c1csnn1)c1ccccc1 (centres undefined),-1,0,9.0*,0,4,-2,-4,0
Cc1noc(C)c1C(=O)NCCc1ccccc1,-1,0,9.7*,0,0,-1,-2,-1
CNC(=O)c1ccsc1NC(=O)c1sc2ccccc2c1Cl,-1,-1,11*,1,2,4,12*,7.5*
O=C1NC(=O)/C(=C\c2ccc(OCc3cccc(C(=O)O)c3)c(Cl)c2)N1,0,2,9.0*,-3,3,9,7,8.4*
Cc1nc(Nc2ccncc2)c2oc3ccccc3c2n1,-1,0,10*,0,0,4,20*,1
